# LANA-H2B inh: blocks KSHV LANA binding to histone H2A/H2B; cell-free LANA-H2A/H2B peptide, fluorescence polarization; inhibition, % (no concentration beside the values); 0.6% of 320,000 active; AID 2629; in the data active means inhibition mostly above about 10%, no sharp cut-off; inactive means mostly below about 6.7%
# Keap1 Nrf2 FP: inhibitors of human Keap1-Nrf2 protein-protein interaction | Q14145 | Keap1 Kelch-Nrf2 peptide fluorescence polarization, 1536-well | inhibition, % at 9.4 µM | 0.15% of 340,000 active | AID 504523; in the data active means inhibition above about 12%;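 further: human Keap1 Kelch domain with fluorescein labeled Nrf2 9mer peptide probe; 0% = neutral control wells and 100% = peptide positive control; higher means more block of Keap1 binding to Nrf2 peptide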
# Cardiac RTF inh: cardiac RTF calcium desensitization; P19429+P45379; IANBD-labeled cardiac RTF, Ca2+ fluorescence; inhibition, % at 7.15 µM; 0.12% of 340,000 active;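 active means inhibition above the mean inhibition of all tested compounds plus 3 SD, cut at about 17% in these data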;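 further: assay run at fixed EC70 calcium of 1.6 mM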
# C-LANA FP: blocks KSHV LANA C-terminal domain binding to DNA; inhibition, % at 9 µM; 0.078% of 340,000 active; MBP-C-LANA/FAM-LBS DNA binding, fluorescence polarization;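 active means highest replicate inhibition at or above 60% at 9 µM, even if other replicates fall short; inactive means all replicates below 60% inhibition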;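 further: 0% = neutral control wells and 100% = 4 µM acridine orange control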
# cardiac RTF act: cardiac RTF calcium sensitization; IANBD-labeled TnC RTF fluorescence at EC20 calcium; 0% EC20 calcium, 100% full calcium; activation, % at 7.2 µM; 0.24% of 340,000 active; AID 493008;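 active means activation above the mean over all tested compounds plus 3 SD, cut at about 30% in these data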;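 further: rise in fluorescence read as greater calcium sensitivity of cardiac thin filaments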
# An asterisk follows results filed as active; i = inactive; · = no result shown; + = active, no number. Sampled rows, rich in hits. Any-hit rate of the full collection: about 0.98%.
SMILES,LANA-H2B inh,Keap1 Nrf2 FP,Cardiac RTF inh,C-LANA FP,cardiac RTF act
O=Cc1ccc(-c2ccccc2C(=O)O)o1,-1,2,2,1,6
COc1cc(CNCCc2ccccc2)ccc1OCC(=O)NC(C)(C)C,-4,-6,-8,1,4
COc1ccc(COc2cc(-c3cccc(OC)c3)nc3ccc(NC(=O)c4ccc(C)cc4)cc23)cc1,-1,-4,2,2,33*
COc1cc(NC(=O)CSc2nc3ccccc3cc2C)c(C(=O)O)cc1OC,2,-4,1,1,4
O=C(O)c1ccccc1-c1c2cc(I)c(=O)c(I)c-2oc2c(I)c(O)c(I)cc12,-90,-339,i,-26,501*
CCN(CC)C(=O)CSc1nc2ccccc2c(=O)n1-c1cccc(OC)c1,0,-2,0,0,-3
CC1CCC(NCCNC(=O)c2ccco2)CC1 (configuration not stated),0,-3,-4,0,4
CCOC(=O)c1c(-c2ccccc2)csc1NC(=O)/C(C#N)=C/c1ccc(OC)c(OC)c1,2,1,9,-2,-8
CCN(CC)c1ccc(C2NC(=O)c3ccccc3N2)cc1 (configuration not stated),·,-1,1,0,-5
CC(C)C[C@@H](CSc1ccccc1)N1CCN(CC(C)C)CCC1=O,8,3,-2,1,-8
O=C(Nc1ccccc1O)C(c1ccccc1)c1ccccc1,-2,-3,1,2,8
C/C(=N\N=C(N)N)c1ccc(C)c(C)c1,15*,-2,-15,-1,-2
COc1ccc2c(c1OC)C(=O)N(c1ccc(C)cc1)C2=O,16*,-5,13,13,4
Fc1ccc(Br)cc1C1C=C(c2ccc(Br)s2)Nc2ncnn21 (configuration not stated),2,-3,-69,1,73*
c1ccc2c(c1)OCC(c1nnc3n1-c1ccccc1SC3)O2 (configuration not stated),17*,-2,-9,-2,-3
O=C(O)CN1C(=O)/C(=C/c2ccc(SCc3ccccc3)o2)SC1=S,·,-146,-45,-33,35*
O=C(CC(C(=O)O)P(=O)(c1ccccc1)c1ccccc1)c1ccccc1 (configuration not stated),1,-2,-2,-1,-3
O=C(NCCO)c1ccc2nc(-c3ccco3)c(-c3ccco3)nc2c1,-2,-3,3,34,-11
CC(C)(C)c1nnc(SCC(=O)Nc2ccc(N3CCCCC3)cc2)n1N,+,-3,1,0,-2
CN1CCN(C(=O)c2cccc(NS(=O)(=O)c3ccc(Br)cc3)c2)CC1,1,0,2,0,2
O=C(NCc1cccc(C(F)(F)F)c1)c1cccc2c1C(=O)c1ccc(N3CCC(Cc4ccccc4)CC3)cc1S2(=O)=O,-2,-2,-194,9,95*
O=C(COc1ccc(Cl)cc1)NNC(=O)C(=O)NC1CCCCC1,-6,3,2,1,-3
CCOc1ccc(NC(=O)CN(C)C(=O)c2cc(C)nc3ccccc23)cc1OCC,-5,1,-5,0,-4
O=C(CSCc1cnn(-c2ccccc2)c1-n1cccc1)NCc1cccnc1,-6,2,-3,80*,-1
COc1ccc(/C=C/CN2CCC(n3nccc3NC(=O)C3CCCC3)CC2)cc1,5,2,1,1,8
SMILES,LANA-H2B inh,Keap1 Nrf2 FP,Cardiac RTF inh,C-LANA FP,cardiac RTF act
Cc1ccccc1-n1c(O)c(/C=C/C=Nc2ccccc2)c(=O)[nH]c1=O,-37,-214,-135,-56,124*
Cn1c(CC(=O)NNC(=O)c2ccc(F)cc2F)nc2ccccc21,-1,-5,-10,2,0
Nc1nonc1OCCN1CCN(c2ccc([N+](=O)[O-])c3cccnc23)CC1,1,-3,·,-1,·
Cc1ccc(/C(N)=N/OC(=O)C(C)c2ccc([N+](=O)[O-])cc2)cc1 (configuration not stated),17*,8,-8,-2,-3
Cc1ccccc1-n1c(SCC(=O)NC2CCS(=O)(=O)C2)nc2ccccc2c1=O (configuration not stated),·,6,0,1,1
NC(=O)CC(NC(=O)c1cccc(Br)c1)c1ccc(N2CCN(c3ccccn3)CC2)c([N+](=O)[O-])c1 (configuration not stated),-5,-3,-5,-1,2
